Source: ChEMBL document CHEMBL3988442, “University of Dundee, Small-Polar-MMV Screening Library” (2021)

Target: T1, Proteasome subunit beta (Trypanosoma cruzi) (UniProt O96673)
T1 sequence (whole entry): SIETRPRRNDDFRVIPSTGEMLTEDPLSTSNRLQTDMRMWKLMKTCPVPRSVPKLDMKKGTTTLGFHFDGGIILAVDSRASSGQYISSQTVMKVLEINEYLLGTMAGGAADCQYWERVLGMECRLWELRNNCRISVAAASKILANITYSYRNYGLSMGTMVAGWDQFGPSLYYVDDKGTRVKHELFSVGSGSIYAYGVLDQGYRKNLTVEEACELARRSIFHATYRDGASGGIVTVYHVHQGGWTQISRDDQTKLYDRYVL
Assay: Trypanosoma cruzi proteasome chymotrypsin-like activity (TcProtChymo) assay. Further: in the data most compounds retested in dose-response had high values.
Type: functional
Parameters: scale not given: direction of the effect not stated beside the values
Details: 9.37 µM

| Structure (SMILES) | Percent Effect [%] |
| --- | --- |
| Cc1csc(N2CCCN(C(=O)c3c(C)oc(C)c3C)CC2)n1 | 20.1 |
| CCc1nnc(CN2CCCC(c3cc(C(F)(F)F)[nH]n3)C2)o1 (stereo not given) | 15.3 |
| Cc1cnn(CC2CCCCN2C(=O)c2cc(Cl)c[nH]2)c1 (stereo not given) | 6.67 |
| COC(=O)C1CCN(C(=O)c2ccc(C)c(NS(C)(=O)=O)c2)CC1 | 8.9 |
| c1cc(-c2noc(CN3CCn4c(nnc4C4CC4)C3)n2)co1 | 2.13 |
| CN(CC(=O)Nc1ccc(Br)cn1)C(=O)Cc1ccc(O)cc1 | 8.4 |
| CCc1ncc2c(n1)CN(CC(=O)Nc1nnc(C)s1)CC2 | 8.4 |
| COCCN1CCN(Cc2ccc(F)c(C)c2)[C@H]2CS(=O)(=O)C[C@H]21 | 5.48 |
| CNC(=O)N1C[C@H]2C[C@H](C(=O)Nc3ccccc3)[C@@H](C1)O2 | 11.7 |
| Cc1cccc(CN2C(=O)CCC23CCN(c2ncc(F)cn2)CC3)n1 | 0.258 |
| N#Cc1cccc(S(=O)(=O)NC(=O)COc2ccc3c(c2)CCC3)c1 | 17 |
| O=C(Cn1cc(-c2ccccc2)ncc1=O)Nc1ccncc1 | 20 |
| O=C(N1CCCC1)N1CCC2(CCCN(CCOc3ccccc3)C2)C1 (stereo not given) | 12.3 |
| CNc1cncc(C2CCCN2Cc2c[nH]cn2)n1 (stereo not given) | 7.88 |
| CO[C@@H]1CCN(C(=O)c2ccccn2)[C@H]1Cc1ccccc1 | 6.95 |
| CC1(C)OCC(CNC(=O)c2cnn(-c3cc(Cl)ccc3Cl)c2N)O1 (stereo not given) | 17.1 |
| CN(C)c1ccc(NC(=O)NCc2ccccn2)cn1 | 11.9 |
| Cc1cnn(CC2CCCN2CC(=O)Nc2cc(C(C)(C)C)no2)c1 (stereo not given) | 6.84 |
| Cn1cc(C(=O)N2CCC(Cc3nccs3)CC2)cn1 | 6.73 |
| CN1CCN(CCO)C(=O)C12CCN(Cc1ccsc1)CC2 | 13.5 |

| Structure (SMILES) | Percent Effect [%] |
| --- | --- |
| Cc1ccc(C(=O)N2CCC3(CC2)CC(N2CCOCC2)C3)cc1 | -3.18 |
| Cn1ncc2c1NC(=O)CC2c1ccc(O)cc1 (stereo not given) | 11.3 |
| CNC(=O)c1cc(S(=O)(=O)C(C)C)cs1 | 13.7 |
| CCC1c2ccsc2CCN1C(=O)NCc1cc[nH]n1 (stereo not given) | 7.25 |
| CC[C@@H]1N(Cc2ccsc2)CCC[C@]12CCC(=O)N2CCOC | 10.9 |
| CCNC(=O)[C@@H]1C[C@@H](NC(=O)Cc2ccncc2)CN1Cc1ccsc1 | 11.6 |
| O=C(NCCO)c1ccn(-c2ccc3ccccn23)n1 | 19.1 |
| NC[C@H]1CC[C@H](C(NC(=O)c2ccccc2)c2ccccn2)CC1 (stereo not given in full) | 13.3 |
| O=C(C1CCOC1)N1CCc2ncc(CNc3ccccn3)n2CC1 (stereo not given) | 6.8 |
| CCc1nc(C2CCCN2CCn2cncn2)no1 (stereo not given) | 3.86 |
| CC(C)(C)n1ncc2c1NC(=O)CC2c1ccsc1 (stereo not given) | 13.2 |
| Cn1nc2c(cc1=O)CN(Cc1nnc(-c3ccco3)o1)CC2 | 13.2 |
| CCc1nc(CC(=O)N2CCCC2Cn2cccn2)cs1 (stereo not given) | 6.19 |
| CC(C)c1nnc2n1CCN(C(=O)c1ccc3cc[nH]c3c1)C2 | 1.27 |
| O=C(O)c1cc(S(=O)(=O)N2CCOc3ccccc32)ccc1F | 10.8 |
| CCCc1cc(CNC(=O)C2CCOc3ccccc3C2)on1 (stereo not given) | 10.8 |
| Cc1cc(NC(=O)NCC2CCOC2)no1 (stereo not given) | 5 |
| CC(C)c1nc(C2CCCN2CC(=O)Nc2nncs2)no1 (stereo not given) | 5.17 |
| CCOC1CCCN(C(=O)c2sccc2-n2cnnn2)C1 (stereo not given) | 13.1 |
| CC(=O)N1C[C@@H](c2ccsc2)[C@@H]2CN(Cc3ccccc3)CC[C@@H]21 | 12.2 |

Species on record: Homo sapiens
Assay: To identify inhibition of the IFN signalling (Jak-Stat) pathway via expression of an eGFP reporter gene under the control of an IFN-stimulated response element (ISRE) containing MxA promoter.
Type: functional
Parameters: scale not given: direction of the effect not stated beside the values
Details: 30 µM

| Structure (SMILES) | Percent Effect [%] |
| --- | --- |
| Cc1csc(N2CCCN(C(=O)c3c(C)oc(C)c3C)CC2)n1 | 8.84 |
| CCc1nnc(CN2CCCC(c3cc(C(F)(F)F)[nH]n3)C2)o1 (stereo not given) | -7.26 |
| Cc1cnn(CC2CCCCN2C(=O)c2cc(Cl)c[nH]2)c1 (stereo not given) | 15.7 |
| COC(=O)C1CCN(C(=O)c2ccc(C)c(NS(C)(=O)=O)c2)CC1 | -0.867 |
| c1cc(-c2noc(CN3CCn4c(nnc4C4CC4)C3)n2)co1 | 16.4 |
| CN(CC(=O)Nc1ccc(Br)cn1)C(=O)Cc1ccc(O)cc1 | 0.283 |
| CCc1ncc2c(n1)CN(CC(=O)Nc1nnc(C)s1)CC2 | -8.8 |
| COCCN1CCN(Cc2ccc(F)c(C)c2)[C@H]2CS(=O)(=O)C[C@H]21 | -1.07 |
| CNC(=O)N1C[C@H]2C[C@H](C(=O)Nc3ccccc3)[C@@H](C1)O2 | 1.26 |
| Cc1cccc(CN2C(=O)CCC23CCN(c2ncc(F)cn2)CC3)n1 | -16 |
| N#Cc1cccc(S(=O)(=O)NC(=O)COc2ccc3c(c2)CCC3)c1 | 0.752 |
| O=C(Cn1cc(-c2ccccc2)ncc1=O)Nc1ccncc1 | -4.45 |
| O=C(N1CCCC1)N1CCC2(CCCN(CCOc3ccccc3)C2)C1 (stereo not given) | 15.5 |
| CNc1cncc(C2CCCN2Cc2c[nH]cn2)n1 (stereo not given) | 5.77 |
| CO[C@@H]1CCN(C(=O)c2ccccn2)[C@H]1Cc1ccccc1 | 8.74 |
| CC1(C)OCC(CNC(=O)c2cnn(-c3cc(Cl)ccc3Cl)c2N)O1 (stereo not given) | 11.8 |
| CN(C)c1ccc(NC(=O)NCc2ccccn2)cn1 | -8.9 |
| Cc1cnn(CC2CCCN2CC(=O)Nc2cc(C(C)(C)C)no2)c1 (stereo not given) | 2.79 |
| Cn1cc(C(=O)N2CCC(Cc3nccs3)CC2)cn1 | 15 |
| CN1CCN(CCO)C(=O)C12CCN(Cc1ccsc1)CC2 | -2.12 |

| Structure (SMILES) | Percent Effect [%] |
| --- | --- |
| Cc1ccc(C(=O)N2CCC3(CC2)CC(N2CCOCC2)C3)cc1 | -1.46 |
| Cn1ncc2c1NC(=O)CC2c1ccc(O)cc1 (stereo not given) | 30.7 |
| CNC(=O)c1cc(S(=O)(=O)C(C)C)cs1 | -6.32 |
| CCC1c2ccsc2CCN1C(=O)NCc1cc[nH]n1 (stereo not given) | 21.4 |
| CC[C@@H]1N(Cc2ccsc2)CCC[C@]12CCC(=O)N2CCOC | -2.54 |
| CCNC(=O)[C@@H]1C[C@@H](NC(=O)Cc2ccncc2)CN1Cc1ccsc1 | -2.37 |
| O=C(NCCO)c1ccn(-c2ccc3ccccn23)n1 | 7.26 |
| NC[C@H]1CC[C@H](C(NC(=O)c2ccccc2)c2ccccn2)CC1 (stereo not given in full) | -1.97 |
| O=C(C1CCOC1)N1CCc2ncc(CNc3ccccn3)n2CC1 (stereo not given) | 4.98 |
| CCc1nc(C2CCCN2CCn2cncn2)no1 (stereo not given) | 1.29 |
| CC(C)(C)n1ncc2c1NC(=O)CC2c1ccsc1 (stereo not given) | 15.1 |
| Cn1nc2c(cc1=O)CN(Cc1nnc(-c3ccco3)o1)CC2 | 7.66 |
| CCc1nc(CC(=O)N2CCCC2Cn2cccn2)cs1 (stereo not given) | -17.2 |
| CC(C)c1nnc2n1CCN(C(=O)c1ccc3cc[nH]c3c1)C2 | 6.35 |
| O=C(O)c1cc(S(=O)(=O)N2CCOc3ccccc32)ccc1F | -4.8 |
| CCCc1cc(CNC(=O)C2CCOc3ccccc3C2)on1 (stereo not given) | 29.7 |
| Cc1cc(NC(=O)NCC2CCOC2)no1 (stereo not given) | 5.61 |
| CC(C)c1nc(C2CCCN2CC(=O)Nc2nncs2)no1 (stereo not given) | 7.39 |
| CCOC1CCCN(C(=O)c2sccc2-n2cnnn2)C1 (stereo not given) | 21.5 |
| CC(=O)N1C[C@@H](c2ccsc2)[C@@H]2CN(Cc3ccccc3)CC[C@@H]21 | 12.3 |
